Mtb hypoxia inh: reduces hypoxia-regulated biosensor signal in M. tuberculosis; M. tuberculosis hypoxia-regulated fluorescent reporter, fluorescence; fluorescence inhibition, % (concentration not given with the values); hit rate 0.1% among 300,000; AID 1159583; in the data active means fluorescence inhibition mostly above about 23%, no sharp cut-off; inactive means mostly below about 17%
SARS 3CLpro inh: SARS-CoV 3CLpro protease inhibition. P0C6X7. recombinant SARS-CoV 3CLpro, quenched FRET peptide cleavage. inhibition, % at 6 µM. hit rate 0.14% among 290,000. AID 1706; in the data active means inhibition above about 12%
PrPC surface inh: cell surface PrPC inhibition, primary TR-FRET screen; TR-FRET read-out; AID 720596; hit rate 0.43% among 370,000; inhibition, % at 13.8 µM; in the data active means inhibition above about 24%; further: 0% = median of the test wells and 100% = reference compound wells
MazF activator: MazEF (E. coli) toxin RNase activation; activation, % at 20 µM; hit rate 0.32% among 350,000; P0AE70; FAM/BHQ RNA-DNA oligo cleavage fluorescence, 5 h; in the data active means activation above about 50%
Target sequence (P0AE70 whole entry, looked up): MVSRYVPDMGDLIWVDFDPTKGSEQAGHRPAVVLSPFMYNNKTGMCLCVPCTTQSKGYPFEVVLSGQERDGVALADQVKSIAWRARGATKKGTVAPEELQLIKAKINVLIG
VHR inh abs: DUSP3 (human) phosphatase inhibition; recombinant VHR phosphatase, pNPP absorbance; inhibition, % at 13.3 µM; hit rate 0.52% among 290,000; in the data active means inhibition above about 50%
Target sequence (P51452 whole entry, looked up): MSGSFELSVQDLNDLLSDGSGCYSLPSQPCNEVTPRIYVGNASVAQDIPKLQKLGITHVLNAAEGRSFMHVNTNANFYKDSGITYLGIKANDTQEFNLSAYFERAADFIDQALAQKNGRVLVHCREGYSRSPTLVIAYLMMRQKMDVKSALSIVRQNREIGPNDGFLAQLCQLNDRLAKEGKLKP
PrP UTR inh: suppresses PrP 5' UTR mRNA reporter expression; cell-based PrP 5' UTR mRNA reporter, plate reader; inhibition, % (no concentration beside the values); hit rate 0.35% among 340,000; AID 488862; in the data active means inhibition above about 52%; further: 0 = median of the neutral control wells
PrPC TRFRET cf: cell surface PrPC inhibition, TR-FRET confirmation | shares compounds with PrPC surface inh | inhibition, % at 13.8 µM | cell surface PrPC level | hit rate 65% among 1,500; in the data active means inhibition above about 25%
LD9 cytotox: LD9 cell cytotoxicity, PrPc inhibitor counter-screen; shares compounds with PrPC surface inh; hit rate 29% among 1,500; inhibition, % at 13.8 µM; LD9 cells cytotoxicity, luminescence viability; AID 743201; in the data active means inhibition above about 9.5%
* hit, by the source's call. This is a sample that favours compounds with a hit; in the whole collection about 1.5% have one here.

N#CC(C#N)=C1NC(N)=C(C#N)C(c2ccccc2)=C1C#N was read as SARS 3CLpro inh 4, PrPC surface inh 74*, VHR inh abs 26, PrP UTR inh -20, PrPC TRFRET cf 103* and LD9 cytotox -10.
O=C(CN1C(=O)C2CCCN2c2ncc(Cl)cc21)NCc1ccc2c(c1)OCO2 (stereo unspecified) was read as Mtb hypoxia inh -7, SARS 3CLpro inh 4, PrPC surface inh 2, MazF activator 4, VHR inh abs -6 and PrP UTR inh -21.
`O=C1NCC(Cc2cccc3ccccc23)N(CC2(c3ccccc3)CC2)C1=O` (stereo unspecified) gave Mtb hypoxia inh 0.
`COC(=O)/C=C/S(=O)(=O)c1ccc(NC(C)=O)cc1` gave Mtb hypoxia inh 17, SARS 3CLpro inh -1, PrPC surface inh 77*, MazF activator -1, VHR inh abs 33, PrP UTR inh -5, PrPC TRFRET cf -1 and LD9 cytotox 94*.
Screening CCC1=C(OC(=O)N(CC)CC)N2C(=O)OC(=NCCOC)[C@]2(Cc2ccccc2)C2C1=CCC1C(=O)N(CC)C(=O)C12 (stereo partly specified) returned Mtb hypoxia inh 11.
For CC(C)(C)c1ccc(-n2nc(C#N)c(Cl)cc2=O)cc1 the results were Mtb hypoxia inh 23, SARS 3CLpro inh 8, PrPC surface inh 69*, MazF activator -3, VHR inh abs -33, PrP UTR inh -76, PrPC TRFRET cf 70* and LD9 cytotox 98*.
`CCCn1c(SCC(=O)N2CCN(c3ccccc3)CC2)nc2ccccc2c1=O` gave Mtb hypoxia inh -1, SARS 3CLpro inh 0, PrPC surface inh -1, MazF activator 3, VHR inh abs 2 and PrP UTR inh -5.
For O=C(NN=Cc1ccncc1)c1ccc(-n2cccc2)cc1 the results were Mtb hypoxia inh 2.
COc1ccc(C(=O)N/N=C(\c2ccccc2)c2ccccn2)cc1 was read as SARS 3CLpro inh 0, PrPC surface inh 28*, MazF activator 8, VHR inh abs 3, PrP UTR inh 31, PrPC TRFRET cf 26* and LD9 cytotox 39*.
Screening O=C(O)c1ccccc1Sc1ncnc2sc3c(c12)CCC3 returned Mtb hypoxia inh 10, SARS 3CLpro inh 2, PrPC surface inh 45*, MazF activator -5, VHR inh abs -2, PrP UTR inh -33, PrPC TRFRET cf 63* and LD9 cytotox -9.
O=C(O)CSc1ncnc2scc(-c3ccccc3)c12 was read as Mtb hypoxia inh 5, SARS 3CLpro inh 1, PrPC surface inh 48*, MazF activator 6, VHR inh abs -2, PrP UTR inh -28, PrPC TRFRET cf 72* and LD9 cytotox -8.
Cc1nc(N2CCN(Cc3ccc(Cl)cc3)CC2)c2oc3ccccc3c2n1 was read as Mtb hypoxia inh -1, SARS 3CLpro inh 3, PrPC surface inh -1, MazF activator 11, VHR inh abs 0 and PrP UTR inh 0.
`O=C(N/N=C/c1ccc(O)cc1)c1ccc(COc2cc(Cl)ccc2Cl)o1` gave SARS 3CLpro inh 5, PrPC surface inh 27*, MazF activator 42, VHR inh abs 9, PrP UTR inh -15, PrPC TRFRET cf 30* and LD9 cytotox -1.
Screening CN(C)S(=O)(=O)Oc1cccc(C(=O)Nc2ccc(Cl)cc2)c1 returned Mtb hypoxia inh 10, SARS 3CLpro inh -1, PrPC surface inh 27*, MazF activator -1, VHR inh abs 32, PrP UTR inh -124, PrPC TRFRET cf 29* and LD9 cytotox 12*.
COc1ccc(C(=O)NN=Cc2ccc3cccc(OCc4ccccc4)c3n2)cc1 was read as Mtb hypoxia inh 2.
Screening C#CCOCCOCCOCCNc1nc(N2CCN(C(=O)C(CCCN=C(N)N)n3cc(C(N)C(C)CC)nn3)CC2)nc(N2CCN(C(=O)C(C(C)O)n3cc(C(N)CCCCN)nn3)CC2)n1 (stereo unspecified) returned Mtb hypoxia inh 13.
Screening O=[N+]([O-])c1nn(-c2ccc3c(c2)OCCO3)n(O)c1=Nc1ccc(Cl)cc1 returned Mtb hypoxia inh 9, SARS 3CLpro inh 6, PrPC surface inh -13, MazF activator 5, VHR inh abs 22 and PrP UTR inh 14.
For COc1ccc2sc(-c3ccc(SC)cc3)c(C=Cc3ccc(OC)c(OC)c3)c2c1 the results were Mtb hypoxia inh -3.
Nc1nnn(CC(=O)NN=Cc2cn[nH]c2-c2ccccc2)n1 was read as Mtb hypoxia inh 4.
COc1ccc(S(=O)(=O)N2CCCCC2c2cc(C(=O)Nc3ccc4c(c3)OCO4)no2)cc1 (stereo unspecified) was read as PrPC surface inh 28*, PrPC TRFRET cf 18 and LD9 cytotox -3.
For CN1CCN(Cc2nc3c(c(=O)n(C)c(=O)n3C)n2CCCc2ccccc2)CC1 the results were Mtb hypoxia inh 9, SARS 3CLpro inh 1, PrPC surface inh -4, MazF activator -4, VHR inh abs 15 and PrP UTR inh -23.
Screening Nc1ccc2ccc(NS(=O)(=O)N3CCCCC3)cc2c1 returned PrPC surface inh 31*, PrPC TRFRET cf 12 and LD9 cytotox 9.
For CCCc1noc2c1/C(=N\O)CC(c1ccccc1)C2 (stereo unspecified) the results were SARS 3CLpro inh 2, PrPC surface inh 24*, MazF activator 0, VHR inh abs 29, PrP UTR inh -14, PrPC TRFRET cf 5 and LD9 cytotox 6.
Screening O=C(COc1ccccc1Cl)NCCNC(=O)c1ccccn1 returned Mtb hypoxia inh 1, SARS 3CLpro inh -5, PrPC surface inh -3, MazF activator 4, VHR inh abs 33 and PrP UTR inh -17.
Screening CN(Cc1ccccc1)C1(CNC(=O)CCC(F)(F)F)Cc2ccccc2C1 returned Mtb hypoxia inh 4, SARS 3CLpro inh -4, PrPC surface inh 26*, MazF activator -2, VHR inh abs 14, PrP UTR inh -16, PrPC TRFRET cf 15 and LD9 cytotox 0.
For Cc1cc2cc(CNC(=O)c3ccc4c(c3)OCO4)ccc2n1C the results were Mtb hypoxia inh 1, SARS 3CLpro inh -2, PrPC surface inh 53*, MazF activator 13, VHR inh abs -9, PrP UTR inh -1, PrPC TRFRET cf 10 and LD9 cytotox -1.
For COc1ccc(C(=O)NCc2ccc3c(c2)cc(C)n3C)cc1 the results were Mtb hypoxia inh -4, SARS 3CLpro inh -4, PrPC surface inh 66*, MazF activator 5, VHR inh abs 7, PrP UTR inh -21, PrPC TRFRET cf 9 and LD9 cytotox -5.
`COC(=O)c1sc(NC(=O)C2CCCCC2C(=O)O)c(C(=O)OC)c1C` (stereo unspecified) gave Mtb hypoxia inh -9, SARS 3CLpro inh 2, PrPC surface inh 27*, MazF activator 6, VHR inh abs -6, PrP UTR inh -20, PrPC TRFRET cf 42* and LD9 cytotox -9.

Screens as filed in PubChem BioAssay.
